Data on 13 molecules can be found in PubChem BioAssay.

In assay [1] the test system is PRMT1 (protein arginine N-methyltransferase 1). Briefly: PRMT1 binders on small-molecule microarrays, primary screen, biochemical, small-molecule microarray, 635 nm fluorescence (AID 1088).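 Further: binding of Prmt1 protein to compounds spotted on small-molecule microarray slides.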 The conditions noted are these: small-molecule microarray binding, higher = more signal.
Assay [2] can be described thus: yeast growth modulation, basal conditions, primary screen, YJM789 clinical isolate, OD600, 24 h (AID 1089).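 Further: growth of clinical yeast isolate S. cerevisiae YJM 789 seeded 1000 cells per well; test concentration not given here.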 As to conditions: S. cerevisiae YJM789 growth, higher = more signal, called active from +8 up or from −8 down.
Assay [3] is described as follows: fission yeast growth modulation, primary screen, strain 972, OD600, 24 h, no modulator (AID 1090).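 Further: basal condition with compound alone and no growth modifier present; test concentration not given here.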 As to conditions: S. pombe 972 growth, higher = more signal, called active from +8 up or from −8 down.
Assay [4] in a line: S. cerevisiae growth modulation with rapamycin, primary screen, strain BY4716, OD600, 96 h (AID 1091). Further: test concentration not given here. As to conditions: higher = more signal, called active from +8 up or from −8 down.
Assay [5] concerns the target Torsin-1A-interacting protein 2 (Homo sapiens) (UniProt Q8NFQ8). In words: LULL1 binders on small-molecule microarray, primary screen, cell lysate, human LULL1 lysate, 635/667 nm fluorescence (AID 1092).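 Further: probe is lysate of COS7 cells overexpressing human LULL1; score merges per-feature 667 nm fluorescence with signal-to-noise.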 The conditions noted are these: hLULL1 lysate binding, 635 nm fluorescence, higher = more signal.
The nature of assay [6]: E. coli growth modulation, two-sided OD650, primary screen, E. coli filamentation project, strain DRC41, 24 h (AID 1093).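 Further: MC1000 strain lacking acrAB efflux and sulA so SOS filamentation is blocked; test concentration not given here.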 As to conditions: OD650, 24 h, higher = more signal, called active from +8 up or from −8 down.
The nature of assay [7]: small-molecule microarray binders of probe aLefty2, primary screen, biochemical, biotinylated probe, 635/667 nm fluorescence (AID 1094).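 Further: score merges spot fluorescence near 667 nm with spot signal-to-noise ratio.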 As to conditions: higher = more signal.
Assay [8] concerns Noggin (protein binding on small-molecule microarray). Briefly: Noggin binders on small-molecule microarray, primary screen, biochemical, 635/667 nm fluorescence (AID 1095).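 Further: score merges 667 nm feature fluorescence with signal to noise over triplicate slides.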 The conditions noted are these: 635 nm fluorescence, higher = more signal.
Assay [9] addresses Neurogenic locus notch homolog protein 3 (Homo sapiens) (UniProt Q9UM47). Briefly: NOTCH3 binders on small-molecule microarray, primary screen, biochemical, 635/667 nm fluorescence (AID 1096). The conditions noted are these: NOTCH3 binding, 635 nm fluorescence, higher = more signal.
A short description of assay [10]: small-molecule microarray binders of probe aEGFR, primary screen, biochemical, biotinylated probe, 635/667 nm fluorescence (AID 1097).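 Further: probe is a biotinylated anti-EGFR antibody binding compounds printed on slides; score combines fluorescence near 667 nm and signal to noise of each spot.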 The conditions noted are these: higher = more signal.

Calls of active or inactive are those of the source.

Torsin-1A-interacting protein 2 (Homo sapiens), sequence (Q8NFQ8 whole entry, looked up): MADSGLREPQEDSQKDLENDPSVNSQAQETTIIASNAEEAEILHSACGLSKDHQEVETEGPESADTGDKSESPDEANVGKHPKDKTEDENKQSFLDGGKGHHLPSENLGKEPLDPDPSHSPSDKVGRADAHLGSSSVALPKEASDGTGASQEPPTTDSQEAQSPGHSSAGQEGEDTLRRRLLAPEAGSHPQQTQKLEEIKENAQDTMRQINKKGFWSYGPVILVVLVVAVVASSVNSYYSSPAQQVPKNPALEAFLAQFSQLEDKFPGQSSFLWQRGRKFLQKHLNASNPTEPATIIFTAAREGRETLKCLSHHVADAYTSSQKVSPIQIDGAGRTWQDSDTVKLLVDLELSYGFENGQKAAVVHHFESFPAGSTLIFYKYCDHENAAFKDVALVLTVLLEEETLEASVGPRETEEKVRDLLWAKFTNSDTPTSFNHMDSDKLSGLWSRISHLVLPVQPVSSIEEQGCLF
Neurogenic locus notch homolog protein 3 (Homo sapiens), sequence (Q9UM47 whole entry, looked up): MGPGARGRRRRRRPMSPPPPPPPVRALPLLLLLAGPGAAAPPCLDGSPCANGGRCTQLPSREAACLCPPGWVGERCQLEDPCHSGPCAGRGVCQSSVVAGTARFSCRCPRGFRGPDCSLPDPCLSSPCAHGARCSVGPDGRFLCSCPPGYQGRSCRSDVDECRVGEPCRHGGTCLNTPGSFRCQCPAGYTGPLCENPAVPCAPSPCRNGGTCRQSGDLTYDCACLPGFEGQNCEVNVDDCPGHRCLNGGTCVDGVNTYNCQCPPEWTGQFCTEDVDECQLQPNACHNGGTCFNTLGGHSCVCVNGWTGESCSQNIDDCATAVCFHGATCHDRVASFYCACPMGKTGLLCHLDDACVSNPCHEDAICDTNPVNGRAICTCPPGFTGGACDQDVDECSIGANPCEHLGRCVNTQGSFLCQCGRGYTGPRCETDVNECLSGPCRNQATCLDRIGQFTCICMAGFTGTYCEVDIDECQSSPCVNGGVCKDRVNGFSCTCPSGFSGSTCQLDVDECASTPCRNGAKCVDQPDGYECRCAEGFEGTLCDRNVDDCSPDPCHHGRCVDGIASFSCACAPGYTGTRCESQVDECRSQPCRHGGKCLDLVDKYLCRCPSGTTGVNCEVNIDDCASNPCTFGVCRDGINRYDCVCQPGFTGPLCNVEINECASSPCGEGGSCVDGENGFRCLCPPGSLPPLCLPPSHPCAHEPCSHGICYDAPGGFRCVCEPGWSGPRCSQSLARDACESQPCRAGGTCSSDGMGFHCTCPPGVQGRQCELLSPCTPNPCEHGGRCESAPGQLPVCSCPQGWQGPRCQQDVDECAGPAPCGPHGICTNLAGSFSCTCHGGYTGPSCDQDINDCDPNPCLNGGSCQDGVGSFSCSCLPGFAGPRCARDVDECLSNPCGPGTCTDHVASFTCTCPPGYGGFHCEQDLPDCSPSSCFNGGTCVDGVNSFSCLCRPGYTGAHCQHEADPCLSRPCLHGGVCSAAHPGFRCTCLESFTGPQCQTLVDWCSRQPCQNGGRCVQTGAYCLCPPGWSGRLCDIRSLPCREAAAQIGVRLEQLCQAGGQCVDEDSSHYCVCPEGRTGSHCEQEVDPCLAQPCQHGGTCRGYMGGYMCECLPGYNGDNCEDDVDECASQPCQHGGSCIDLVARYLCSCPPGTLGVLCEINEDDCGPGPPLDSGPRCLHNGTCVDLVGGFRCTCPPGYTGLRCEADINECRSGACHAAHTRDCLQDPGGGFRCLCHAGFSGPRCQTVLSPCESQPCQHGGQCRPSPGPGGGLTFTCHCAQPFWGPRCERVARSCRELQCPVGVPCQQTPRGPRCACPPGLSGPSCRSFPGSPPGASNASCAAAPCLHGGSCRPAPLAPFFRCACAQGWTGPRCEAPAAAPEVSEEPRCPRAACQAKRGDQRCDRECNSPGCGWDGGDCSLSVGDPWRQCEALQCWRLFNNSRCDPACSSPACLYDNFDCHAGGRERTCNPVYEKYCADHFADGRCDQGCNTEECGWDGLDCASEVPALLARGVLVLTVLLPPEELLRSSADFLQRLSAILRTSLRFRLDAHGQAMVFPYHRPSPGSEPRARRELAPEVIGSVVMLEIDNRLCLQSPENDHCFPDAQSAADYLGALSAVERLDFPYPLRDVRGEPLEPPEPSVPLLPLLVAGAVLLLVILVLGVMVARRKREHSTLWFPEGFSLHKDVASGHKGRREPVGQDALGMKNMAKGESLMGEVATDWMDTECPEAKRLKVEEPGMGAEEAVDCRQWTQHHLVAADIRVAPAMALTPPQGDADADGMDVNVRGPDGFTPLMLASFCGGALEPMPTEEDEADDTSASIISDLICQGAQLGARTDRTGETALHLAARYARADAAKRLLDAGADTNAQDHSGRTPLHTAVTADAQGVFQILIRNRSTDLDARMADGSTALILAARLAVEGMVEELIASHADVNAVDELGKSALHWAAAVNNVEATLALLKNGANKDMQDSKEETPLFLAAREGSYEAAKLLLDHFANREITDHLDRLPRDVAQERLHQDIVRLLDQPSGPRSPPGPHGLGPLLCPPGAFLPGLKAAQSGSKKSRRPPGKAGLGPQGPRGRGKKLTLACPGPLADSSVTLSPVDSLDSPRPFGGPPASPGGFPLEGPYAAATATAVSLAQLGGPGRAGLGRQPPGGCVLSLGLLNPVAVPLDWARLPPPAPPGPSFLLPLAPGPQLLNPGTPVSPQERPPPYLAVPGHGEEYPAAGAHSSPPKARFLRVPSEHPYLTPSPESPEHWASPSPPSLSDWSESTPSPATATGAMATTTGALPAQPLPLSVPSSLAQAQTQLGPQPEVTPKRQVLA

Turning to `C=CCOC(=O)[C@@H]1[C@H]2C(=O)O[C@H](c3ccccc3)[C@H](c3ccccc3)N2[C@H](c2ccc(OCCOC(=O)[C@@H]3C[C@@H]4C(=O)N[C@@H](CCCC[N+](C)(C)C)C(=O)N4[C@@H]3c3cccc(OCCO)c3)cc2)[C@@]12C(=O)Nc1ccc(I)cc12`, the composite z-score in assay [1] is 1.56; in [5], 2.94; in assay [7], -0.0063; in assay [8], 1.47; in assay [9], 1.13; in [10], 0.0321. Moreover, the z-score in [2] was 1.02 (inactive); in assay [3], -0.945 (inactive); in assay [4], 0.115 (inactive); in assay [6], -0.674 (inactive).

For the molecule `COC(=O)[C@@]1(Cc2ccc(F)cc2)[C@H]2c3cc(C(=O)N4CCCC4)n(Cc4cc(C)n(C)n4)c3C[C@H]2CN1C(=O)c1ccccc1`, the composite z-score was 0.364 in [1]; 3.75 in assay [5]; 0.555 in assay [7]; -0.678 in [8]; 0.769 in assay [9]; 0.209 in [10]. Also, the z-score was -0.408 (inactive) in assay [2], -0.292 (inactive) in [3], 1.2 (inactive) in assay [4] and 0.234 (inactive) in assay [6].

On to `COc1ccc(C(O)C2C=CC3C(=O)N(C)C(=O)C3N2N2CCCCC2)c2ccccc12` (stereo not given), for which the composite z-score turned out to be 1.42 in [1]; 3.01 in [5]; 0.168 in assay [7]; 0.303 in assay [8]; 1.11 in assay [9]; 0.095 in [10]. For the same molecule, the z-score in assay [2] is -0.079 (inactive); in assay [3], 1.16 (inactive); in [4], 0.631 (inactive); in assay [6], -1.22 (inactive).

For `CCCN1C(=O)[C@]2(CCS(=O)(=O)c3ccccc3)N=C(c3ccc(OCCCO)cc3)O[C@@H]2c2ccccc21`, the composite z-score in [1] is 1.54; in assay [5] it was 2.84; in [7] it was 0.106; in assay [8], 0.866; in assay [9], 1.09; in assay [10] it was -0.0509. In addition, the z-score in assay [2] was -0.559 (inactive); in [3] it was -0.0812 (inactive); in [4], 2.82 (inactive); in assay [6], 1.97 (inactive).

With `N#Cc1ccc(NN2C(C(O)c3c(F)cccc3Cl)C=CC3C(=O)N(c4ccccc4)C(=O)C32)cc1` (stereo not given), the composite z-score in [1] is 1.19; in [5] it was 3.53; in assay [7] it was 0.222; in assay [8] it was -0.109; in assay [9] it was 1.06; in assay [10], -0.244. Besides, the z-score in assay [2] is 0.432 (inactive); in assay [3] it was 1.62 (inactive); in assay [4], 2.48 (inactive); in [6] it was -0.62 (inactive).

Regarding `COCCOC(=O)N1C(=O)[C@@]2(c3ccccc31)[C@H](c1ccccc1OCCO)N1[C@H](c3ccccc3)[C@H](c3ccccc3)OC(=O)[C@H]1[C@@H]2C(=O)Nc1nc2ccccc2s1`, the composite z-score in assay [1] was 1.56; in [5] it was 2.25; in assay [7], -0.0285; in [8] it was 1.47; in assay [9] it was 1.09; in [10], -0.0244. The z-score in [2] is 1.68 (inactive); in [3] it was 0.981 (inactive); in assay [4], 4.61 (inactive); in assay [6] it was 2.25 (inactive).

As to `C=CCOC(=O)[C@@H]1[C@H]2C(=O)O[C@H](c3ccccc3)[C@H](c3ccccc3)N2[C@H](c2ccc(OCCOC(=O)[C@@H]3C[C@@H]4C(=O)N[C@@H](Cc5ccccc5)C(=O)N4[C@@H]3c3ccc(O)cc3)cc2)[C@@]12C(=O)Nc1ccc(I)cc12`, the composite z-score in assay [1] is 1.55; in assay [5], 2.06; in assay [7], -0.135; in assay [8] it was 1.87; in [9], 1.11; in assay [10], -0.0828. For the same molecule, the z-score is 0.607 (inactive) in assay [2], 1.18 (inactive) in [3], 4.44 (inactive) in [4] and 1.37 (inactive) in assay [6].

In the case of `COCCCNC(=O)[C@@]1(Cc2ccccc2N=[N+]=[N-])N=C(c2ccc(OCCCO)cc2)O[C@H]1c1ccccc1N=[N+]=[N-]`, the composite z-score was 1.56 in [1]; 3.27 in assay [5]; 0.23 in assay [7]; 0.0556 in [8]; 1.1 in assay [9]; 0.0507 in assay [10]. For the same molecule, the z-score in [2] is 0.253 (inactive); in assay [3] it was -0.143 (inactive); in assay [4], 2.01 (inactive); in assay [6], -0.27 (inactive).

Regarding `O=C1O[C@@H](c2ccccc2)[C@@H](c2ccccc2)N2[C@@H](c3ccc(OCCO)cc3)[C@]3(C(=O)Nc4ccccc43)[C@@H](C(=O)NC[C@H](O)c3ccccc3)[C@H]12`, the composite z-score stood at 1.35 in [1]; 2.44 in [5]; 0.161 in [7]; 0.457 in assay [8]; 0.488 in [9]; 0.174 in assay [10]. Also, the z-score in assay [2] is 1.63 (inactive); in assay [3], 1.59 (inactive); in assay [4], 4.14 (inactive); in assay [6], -0.46 (inactive).

Turning to `COc1ccc([Si](C)(C)[C@H]2[C@H](CCn3cc([C@H](O)c4ccccc4)nn3)O[C@@]3(C(=O)N(Cc4cccc(N5CCOC5=O)c4)c4ccccc43)[C@@H]2C)cc1`, the composite z-score in assay [1] turned out to be 0.961; in [5], 0.872; in [7] it was 0.0342; in [8] it was 0.827; in assay [9], 1.04; in [10] it was 0.117. Moreover, the z-score in assay [2] is -0.0578 (inactive); in assay [3], 0.947 (inactive); in assay [4], 1.95 (inactive); in [6] it was -0.565 (inactive).

`O=C1OCCC=C[C@H]2OC34C=CCN(CCN5CCOCC5)C(=O)[C@H]3N(CCCCCCO)C(=O)[C@@H]4C12` (stereo not given in full): the composite z-score in [1] is 0.358; in [5], 0.562; in assay [7] it was -0.294; in assay [8], -0.627; in assay [9] it was -0.017; in assay [10], -0.251. The z-score in assay [2] was 0.807 (inactive); in [3] it was -1 (inactive); in assay [4], 0.201 (inactive); in assay [6] it was 0.15 (inactive).

In the case of `O=C1NCC(=O)N2[C@@H]1C[C@@H](C(=O)O)[C@H]2c1cccc(OCCO)c1`, the composite z-score was 1.54 in assay [1]; 4.93 in assay [5]; 1.81 in [7]; 2.31 in [8]; 1.03 in [9]; 1.41 in assay [10]. The z-score was -0.215 (inactive) in assay [2], -14.2 (active) in [3], 0.273 (inactive) in [4] and 0.0664 (inactive) in assay [6].

Take `COc1ccc(CCN2C(=O)[C@@]3(Cc4ccccc42)c2ccccc2C(=O)N(Cc2ccccc2C(F)(F)F)[C@H]3c2ccc(CO)cc2)cc1`: the composite z-score in assay [1] is 0.67; in assay [5], 0.568; in assay [7], 0.0077; in [8], 0.451; in [9] it was -0.39; in assay [10] it was -0.276. Further, the z-score in assay [2] is 0.276 (inactive); in assay [3], -0.414 (inactive); in assay [4], -1.68 (inactive); in assay [6], -2.33 (inactive).
